Values joined by “and” are separate entries in the source; they are usually repeats but may differ in a detail not shown here. Identical values can stand only once. Results filed as inconclusive are left out. Entries that show only a call come without a potency. Active and inactive are the calls of the source. Unless noted, calls come from the whole dose curve. Peptide text beside a SMILES is read from it.
How the values were obtained:
[1] = target: DNA dC->dU-editing enzyme APOBEC-3G (Homo sapiens) (UniProt Q9HC16); experiment: qHTS for inhibitors of Vif-A3G interactions: Validation (AID 588379; active = well fitted inhibition curve with a large enough effect)
Procedure, shortened: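 Yellow fluorescence (Ex 488, Em 500-530) of Vif-coexpressing HeLa A3G-eYFP cells, scanned by Acumen cytometer, reports blocked A3G degradation. Cells plated at 700/well overnight at 37 deg C before compound addition, then a further overnight compound incubation at 37 deg C.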

[2] = target: Estrogen receptor (Homo sapiens) (UniProt P03372); experiment: qHTS assay for small molecule agonists of estrogen receptor alpha signaling (AID 588514); note: nearly all actives have a fitted effect of over 70% in size
Procedure, shortened: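 Efficacy is expressed against 20 nM 17-beta-estradiol (100%) and DMSO basal (0%); EC50 from Hill equation. Assay: beta-lactamase reporter in ER-alpha-UAS-bla HEK 293 cells, 18 h compound incubation, CCF4 detection.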

[3] = target: Androgen receptor (Homo sapiens) (UniProt P10275); experiment: qHTS assay for small molecule agonists of androgen receptor signaling (AID 588515; active = well fitted curve in the direction sought with a large enough effect in the signal ratio, with a control signal flat; the % refers to the signal ratio); details: AR-UAS-bla HEK293, beta-lactamase ratio, agonist 16 h; stronger effect = higher value
Procedure, shortened: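 Stimulation of an AR-responsive β-lactamase reporter in GripTite HEK293 cells was measured after 16 h compound exposure at 37 °C, via CCF4 fluorescence after 2 h RT. EC50 from Hill fits, normalized to R1881 at 30 nM.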

[4] = target: Androgen receptor (Homo sapiens) (UniProt P10275); experiment: qHTS assay for small molecule antagonists of androgen receptor signaling (AID 588516; active = well fitted curve in the direction sought with a large enough effect in the signal ratio, with a control signal flat, not every such curve was filed as active; the % refers to the signal ratio)
Procedure, shortened: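 Cells were plated and incubated 5 h, compounds added in titration, then R1881 (10 nM final) as agonist. After 16 h at 37 C, CCF4 substrate was loaded for 2 h at room temperature and fluorescence measured.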

[5] = target: Bile acid receptor (Homo sapiens) (UniProt Q96RI1); experiment: qHTS assay for small molecule antagonists of farnesoid X receptor signaling (AID 588526); note: potency is the fitted concentration of half-maximal effect
Procedure, shortened: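 Antagonist mode: titrated compounds tested against chenodeoxycholic acid stimulation (normalized to 50 uM CDCA and DMSO) in GeneBLAzer HEK293T cells for 16 h. Beta-lactamase read by CCF4 fluorescence; IC50 from Hill fits.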

[6] = qHTS assay for small molecule antagonists of peroxisome proliferator-activated receptor delta signaling (AID 588535; active = well fitted inhibition curve with a large enough effect in the signal ratio, with a control signal flat, not every such curve was filed as active; the % refers to the signal ratio;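 for max response: cells co-treated with a PPAR-delta agonist as stimulator during compound exposure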); details: HEK293T PPARd-UAS-bla, beta-lactamase FRET ratio, 18 h; 460 nm channel
Procedure, shortened: (§1)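 Fluorescence from CCF4-loaded GeneBLAzer PPAR-delta-UAS-bla HEK293T cells (2 hrs RT loading) quantified reporter inhibition after an 18 hr, 37 C compound exposure across a titration.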

[7] = target: Peroxisome proliferator-activated receptor delta (Homo sapiens) (UniProt Q03181); experiment: as above
Procedure, shortened: as §1

[8] = target: Peroxisome proliferator-activated receptor gamma (Homo sapiens) (UniProt P37231); experiment: qHTS assay for small molecule agonists of peroxisome proliferator-activated receptor gamma signaling (AID 588536; active = well fitted curve in the direction sought with a large enough effect in the signal ratio, with a control signal flat, not every such curve was filed as active; the % refers to the signal ratio)
Procedure, shortened: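 Beta-lactamase reporter read-out: CCF4 fluorescence (ex 405, em 460/530 nm) after 2 h at RT. HEK293 GeneBLAzer cells were treated for 16 h at 37 C. Hill fits gave EC50 and efficacy versus 2 uM rosiglitazone (100%) and DMSO (0%).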

[9] = target: Peroxisome proliferator-activated receptor gamma (Homo sapiens) (UniProt P37231); experiment: qHTS assay for small molecule antagonists of peroxisome proliferator-activated receptor gamma signaling (AID 588537; active = well fitted inhibition curve with a large enough effect in the signal ratio, with a control signal flat, not every such curve was filed as active; the % refers to the signal ratio;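 note: reporter cells co-stimulated with 50 nM rosiglitazone agonist during compound treatment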)
Procedure, shortened: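 Fluorescence at 460 and 530 nm (405 nm excitation) reported beta-lactamase cleavage of CCF4 after 2 h room-temperature loading. HEK293 reporter cells in 1% charcoal/dextran-treated FBS had received compound and rosiglitazone for 16 h.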

[10] = target: Vitamin D3 receptor (Homo sapiens) (UniProt P11473); experiment: qHTS assay for small molecule agonists of vitamin D receptor signaling (AID 588543)
Procedure, shortened: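 Reporter cells (HEK293T, VDR-UAS-bla) were seeded in medium with 2% charcoal-stripped serum and incubated 5 h, then compounds in concentration series were added for 16 h at 37 °C. Stimulation was scaled between DMSO basal and 50 nM 1α,25-dihydroxyvitamin D3.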

[11] = qHTS assay for small molecule agonists of retinoid X receptor alpha signaling (AID 588544); details: HEK293T RXRa-UAS-bla, beta-lactamase reporter, 18 h; 530 nm emission
[12] = target: Retinoic acid receptor RXR-alpha (Homo sapiens) (UniProt P19793); experiment: as above
[13] = target: Thyroid hormone receptor beta (Homo sapiens) (UniProt P10828); experiment: qHTS assay for small molecule agonists of thyroid hormone receptor beta signaling (AID 588545)
Procedure, shortened: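 Beta-lactamase reporter activity under TR response element control is measured in HEK 293 cells after 18 hrs compound exposure. Signal is ratiometric CCF4 fluorescence, 460/530 nm.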

[14] = qHTS assay for small molecule antagonists of retinoid X receptor alpha signaling (AID 588546; active = well fitted inhibition curve with a large enough effect in the signal ratio, with a control signal flat, not every such curve was filed as active; the % refers to the signal ratio; note: potency is the fitted concentration of half-maximal effect;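 for max response: cells stimulated with 9-cis-retinoic acid as agonist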); details: HEK293T RXRa-UAS-bla, beta-lactamase ratio, antagonist mode; measured here: W530 green channel, cytotoxicity proxy
Procedure, shortened: (§2)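 Beta-lactamase reporter inhibition, read as CCF4 fluorescence ratio (ex 405, em 460/530 nm) after 2 h at RT. HEK293T UAS-bla cells, 2500/well, were stimulated with 9-cis-RA at 500 or 100 nM final alongside test compound for 18 h at 37 C.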

[15] = target: Retinoic acid receptor RXR-alpha (Homo sapiens) (UniProt P19793); experiment: as above; details: HEK293T RXRa-UAS-bla, beta-lactamase ratio, antagonist mode
Procedure, shortened: as §2

[16] = target: Thyroid hormone receptor beta (Homo sapiens) (UniProt P10828); experiment: qHTS assay for small molecule antagonists of thyroid hormone receptor beta signaling (AID 588547; active = well fitted inhibition curve with a large enough effect in the signal ratio, with a control signal flat, not every such curve was filed as active; the % refers to the signal ratio;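 note: cells stimulated with 0.4 nM T3 agonist during compound exposure; series mostly up to about 77 µM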); details: TR-UAS-bla HEK293, beta-lactamase ratio, antagonist mode, 18 h
Procedure, shortened: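 TR-UAS-bla GripTite HEK293 cells in 2% charcoal/dextran FBS medium; compounds 0.59 nM to 92 uM with T3 at 0.4nM final, 18 h at 37 C. Beta-lactamase read by CCF4 fluorescence (460/530 nm); Hill fits gave IC50 and efficacy.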

[17] = target: Glucocorticoid receptor (Homo sapiens) (UniProt P04150); experiment: qHTS assay for small molecule agonists of glucocorticoid receptor signaling (AID 588532; active = well fitted curve in the direction sought with a large enough effect in the signal ratio, with a control signal flat; the % refers to the signal ratio); details: HeLa MMTV-bla, beta-lactamase ratio, agonist, 18 h; stronger effect = higher value; percent of dexamethasone control, DMSO zero
Procedure, shortened: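 Cells were plated and rested 3-5 h at 37 C, compounds were added in titration and incubated 18 h, then CCF4 substrate was loaded for 2 h at RT before reading blue/green fluorescence. EC50 came from Hill-equation fitting.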

[18] = target: Glucocorticoid receptor (Homo sapiens) (UniProt P04150); experiment: qHTS assay for small molecule antagonists of glucocorticoid receptor signaling (AID 588533; active = well fitted inhibition curve with a large enough effect in the signal ratio, with a control signal flat, not every such curve was filed as active; the % refers to the signal ratio;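 note: cells stimulated with 2 nM dexamethasone as agonist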)
Procedure, shortened: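 Antagonist-mode qHTS: compound titrations added to GRE-bla HeLa cells, then dexamethasone 2 nM final; 18 h, 37 C. CCF4 FRET fluorescence normalized to dexamethasone and DMSO; IC50 from Hill fit.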

Chain of Estrogen receptor (Homo sapiens) (P03372 whole entry, looked up): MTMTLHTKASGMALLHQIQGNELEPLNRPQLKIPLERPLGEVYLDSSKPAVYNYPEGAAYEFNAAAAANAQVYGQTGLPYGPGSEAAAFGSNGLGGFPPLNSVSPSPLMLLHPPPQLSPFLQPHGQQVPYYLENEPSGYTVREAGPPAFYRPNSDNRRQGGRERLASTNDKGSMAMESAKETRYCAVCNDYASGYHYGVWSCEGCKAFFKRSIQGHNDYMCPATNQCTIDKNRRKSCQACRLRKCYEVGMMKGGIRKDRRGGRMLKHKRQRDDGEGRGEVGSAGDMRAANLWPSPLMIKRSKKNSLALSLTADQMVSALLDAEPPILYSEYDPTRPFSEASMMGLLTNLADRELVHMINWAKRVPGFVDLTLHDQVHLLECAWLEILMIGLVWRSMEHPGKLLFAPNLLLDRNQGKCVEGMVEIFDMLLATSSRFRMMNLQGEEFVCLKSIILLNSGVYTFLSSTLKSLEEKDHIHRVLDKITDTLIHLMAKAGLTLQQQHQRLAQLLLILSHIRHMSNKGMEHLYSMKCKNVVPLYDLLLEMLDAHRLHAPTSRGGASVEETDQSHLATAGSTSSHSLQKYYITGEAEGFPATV
Chain of Retinoic acid receptor RXR-alpha (Homo sapiens) (P19793 whole entry, looked up): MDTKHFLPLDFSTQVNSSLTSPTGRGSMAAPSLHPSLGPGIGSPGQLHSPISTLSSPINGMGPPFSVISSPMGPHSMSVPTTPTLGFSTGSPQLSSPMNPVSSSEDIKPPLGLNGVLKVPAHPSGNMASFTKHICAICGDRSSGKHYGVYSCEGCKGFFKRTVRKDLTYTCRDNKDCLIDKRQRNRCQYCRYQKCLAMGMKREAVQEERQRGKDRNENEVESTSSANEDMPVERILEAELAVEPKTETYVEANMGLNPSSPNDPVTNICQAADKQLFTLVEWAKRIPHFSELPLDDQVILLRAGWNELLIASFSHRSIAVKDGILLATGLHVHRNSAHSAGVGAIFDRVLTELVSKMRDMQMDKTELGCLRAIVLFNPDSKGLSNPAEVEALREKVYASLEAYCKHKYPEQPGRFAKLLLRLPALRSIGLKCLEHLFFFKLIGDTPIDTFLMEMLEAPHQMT
Chain of Bile acid receptor (Homo sapiens) (Q96RI1 whole entry, looked up): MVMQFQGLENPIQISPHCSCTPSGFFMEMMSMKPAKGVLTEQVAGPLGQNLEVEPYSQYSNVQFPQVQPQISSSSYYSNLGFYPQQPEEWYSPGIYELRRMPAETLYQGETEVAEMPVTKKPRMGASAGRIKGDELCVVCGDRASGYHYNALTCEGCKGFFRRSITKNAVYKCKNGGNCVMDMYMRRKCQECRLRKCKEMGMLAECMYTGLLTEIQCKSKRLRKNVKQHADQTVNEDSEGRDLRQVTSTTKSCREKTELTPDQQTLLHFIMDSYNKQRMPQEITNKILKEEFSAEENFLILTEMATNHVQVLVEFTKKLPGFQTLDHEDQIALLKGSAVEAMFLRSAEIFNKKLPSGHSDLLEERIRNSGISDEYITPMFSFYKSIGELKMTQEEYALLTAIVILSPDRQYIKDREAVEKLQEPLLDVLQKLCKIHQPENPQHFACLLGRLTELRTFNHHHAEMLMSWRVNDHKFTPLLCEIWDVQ
Chain of Peroxisome proliferator-activated receptor delta (Homo sapiens) (Q03181 whole entry, looked up): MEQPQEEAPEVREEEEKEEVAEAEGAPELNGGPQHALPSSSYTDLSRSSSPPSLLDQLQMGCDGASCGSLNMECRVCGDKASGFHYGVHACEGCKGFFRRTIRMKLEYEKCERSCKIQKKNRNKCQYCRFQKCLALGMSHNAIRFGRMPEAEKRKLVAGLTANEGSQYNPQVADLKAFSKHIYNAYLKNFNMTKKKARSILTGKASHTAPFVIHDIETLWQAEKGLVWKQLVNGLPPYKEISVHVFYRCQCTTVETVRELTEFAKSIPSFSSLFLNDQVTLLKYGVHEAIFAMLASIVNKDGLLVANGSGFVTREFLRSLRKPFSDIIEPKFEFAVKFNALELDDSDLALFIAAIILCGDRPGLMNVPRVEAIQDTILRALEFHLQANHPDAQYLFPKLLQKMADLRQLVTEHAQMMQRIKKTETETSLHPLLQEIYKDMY
Chain of Peroxisome proliferator-activated receptor gamma (Homo sapiens) (P37231 whole entry, looked up): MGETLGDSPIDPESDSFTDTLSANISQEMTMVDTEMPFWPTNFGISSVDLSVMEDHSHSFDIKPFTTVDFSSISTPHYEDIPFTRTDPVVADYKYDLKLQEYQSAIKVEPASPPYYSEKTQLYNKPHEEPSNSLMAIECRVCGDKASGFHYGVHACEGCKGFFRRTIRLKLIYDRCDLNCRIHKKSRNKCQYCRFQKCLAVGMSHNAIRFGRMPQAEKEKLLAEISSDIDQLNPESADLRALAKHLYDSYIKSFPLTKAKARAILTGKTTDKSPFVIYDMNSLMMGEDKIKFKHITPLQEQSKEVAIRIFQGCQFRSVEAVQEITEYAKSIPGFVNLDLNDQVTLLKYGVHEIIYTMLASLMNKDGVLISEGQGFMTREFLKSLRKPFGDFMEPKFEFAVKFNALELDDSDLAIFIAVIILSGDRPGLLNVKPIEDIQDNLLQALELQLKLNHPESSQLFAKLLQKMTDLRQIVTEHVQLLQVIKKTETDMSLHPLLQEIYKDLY
Chain of Androgen receptor (Homo sapiens) (P10275 whole entry, looked up): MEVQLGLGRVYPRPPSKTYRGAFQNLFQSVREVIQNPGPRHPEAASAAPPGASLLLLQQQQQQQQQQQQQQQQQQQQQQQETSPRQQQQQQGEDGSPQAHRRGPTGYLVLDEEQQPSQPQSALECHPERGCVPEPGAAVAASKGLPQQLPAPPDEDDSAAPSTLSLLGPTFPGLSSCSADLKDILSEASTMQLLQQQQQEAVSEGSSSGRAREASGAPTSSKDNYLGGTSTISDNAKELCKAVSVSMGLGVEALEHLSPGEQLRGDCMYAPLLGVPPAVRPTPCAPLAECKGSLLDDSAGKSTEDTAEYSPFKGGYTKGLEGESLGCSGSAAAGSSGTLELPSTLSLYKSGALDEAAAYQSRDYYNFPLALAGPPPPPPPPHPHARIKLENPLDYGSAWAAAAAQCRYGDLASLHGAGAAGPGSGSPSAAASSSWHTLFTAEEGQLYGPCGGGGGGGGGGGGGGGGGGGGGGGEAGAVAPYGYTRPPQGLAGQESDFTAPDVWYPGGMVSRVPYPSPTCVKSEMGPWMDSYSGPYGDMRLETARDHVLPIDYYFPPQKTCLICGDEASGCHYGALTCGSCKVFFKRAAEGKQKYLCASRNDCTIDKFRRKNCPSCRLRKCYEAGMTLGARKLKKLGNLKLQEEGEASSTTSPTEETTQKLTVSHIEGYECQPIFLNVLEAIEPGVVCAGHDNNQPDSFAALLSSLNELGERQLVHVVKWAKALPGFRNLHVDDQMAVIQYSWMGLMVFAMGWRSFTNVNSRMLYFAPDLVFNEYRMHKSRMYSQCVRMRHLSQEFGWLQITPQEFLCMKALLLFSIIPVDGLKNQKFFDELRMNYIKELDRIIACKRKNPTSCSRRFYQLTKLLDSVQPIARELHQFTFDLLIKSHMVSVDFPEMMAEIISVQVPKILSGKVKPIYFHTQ
Chain of DNA dC->dU-editing enzyme APOBEC-3G (Homo sapiens) (Q9HC16 whole entry, looked up): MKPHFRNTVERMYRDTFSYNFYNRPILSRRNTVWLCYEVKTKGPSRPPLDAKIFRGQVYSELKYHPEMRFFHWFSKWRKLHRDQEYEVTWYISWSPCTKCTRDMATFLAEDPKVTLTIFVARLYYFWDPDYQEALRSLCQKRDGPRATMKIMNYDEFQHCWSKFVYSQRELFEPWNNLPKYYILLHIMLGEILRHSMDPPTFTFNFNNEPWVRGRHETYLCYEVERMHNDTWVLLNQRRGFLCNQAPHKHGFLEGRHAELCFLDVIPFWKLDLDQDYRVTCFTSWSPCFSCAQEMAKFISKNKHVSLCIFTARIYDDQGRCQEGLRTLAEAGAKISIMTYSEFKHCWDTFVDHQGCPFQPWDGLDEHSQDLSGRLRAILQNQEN
Chain of Vitamin D3 receptor (Homo sapiens) (P11473 whole entry, looked up): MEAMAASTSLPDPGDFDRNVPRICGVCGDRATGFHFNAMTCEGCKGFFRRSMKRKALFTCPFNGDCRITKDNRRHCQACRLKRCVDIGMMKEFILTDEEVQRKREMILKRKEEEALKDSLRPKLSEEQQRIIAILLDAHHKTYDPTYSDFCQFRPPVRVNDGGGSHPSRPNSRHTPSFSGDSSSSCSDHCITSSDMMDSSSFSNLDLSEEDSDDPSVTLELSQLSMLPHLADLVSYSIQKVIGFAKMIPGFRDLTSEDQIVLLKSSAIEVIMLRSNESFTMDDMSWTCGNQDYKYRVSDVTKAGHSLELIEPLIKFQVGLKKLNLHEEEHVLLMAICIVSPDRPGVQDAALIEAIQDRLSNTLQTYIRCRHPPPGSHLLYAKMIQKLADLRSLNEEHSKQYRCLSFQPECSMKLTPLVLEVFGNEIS
Chain of Thyroid hormone receptor beta (Homo sapiens) (P10828 whole entry, looked up): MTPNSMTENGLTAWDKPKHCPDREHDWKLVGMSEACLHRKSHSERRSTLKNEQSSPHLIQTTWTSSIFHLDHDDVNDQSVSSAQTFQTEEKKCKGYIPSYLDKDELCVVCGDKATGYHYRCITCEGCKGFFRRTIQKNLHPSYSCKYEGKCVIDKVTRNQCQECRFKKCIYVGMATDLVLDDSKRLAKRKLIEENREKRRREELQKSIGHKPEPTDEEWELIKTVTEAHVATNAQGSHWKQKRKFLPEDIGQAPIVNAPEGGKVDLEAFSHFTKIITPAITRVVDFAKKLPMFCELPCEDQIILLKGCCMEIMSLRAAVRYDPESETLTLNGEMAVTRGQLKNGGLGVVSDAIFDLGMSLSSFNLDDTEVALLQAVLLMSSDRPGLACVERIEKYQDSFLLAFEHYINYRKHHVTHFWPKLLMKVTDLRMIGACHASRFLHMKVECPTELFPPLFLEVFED

CC(Cc1ccc(O)c(O)c1)C(C)Cc1ccc(O)c(O)c1 (stereo not drawn)
outcome [1]: inactive

CC1=CCC(C(C)(C)O)CC1 (stereo not drawn)
Potency [2]: inactive
activation [3]: 3.37% (inactive)
outcome [4]: inactive
Potency [5]: inactive
max response [6]: -21.9%
outcome [7]: inactive
outcome [8]: inactive
outcome [9]: inactive
outcome [10]: inactive
max response [11]: -10.8%
outcome [12]: inactive
outcome [13]: inactive
max response [14]: 1.88%
max response [15]: -18.6% (inactive)
activity change % (negative = inhibition) [16]: -18.4% (inactive)

COC(=O)C1=C(C)NC(C)=C(C(=O)OCCCN2CCC(c3ccccc3)(c3ccccc3)CC2)[C@H]1c1cccc([N+](=O)[O-])c1
outcome [1]: inactive

CC(O)CO (stereo not drawn)
Potency [2]: inactive
Potency [5]: inactive
activation [17]: -4.49% (inactive) and -3.73% (inactive)
outcome [18]: inactive
max response [6]: 21.4% and -10.4%
outcome [7]: inactive
outcome [8]: inactive
outcome [9]: inactive
outcome [10]: inactive
max response [11]: -9.84% and -15.2%
outcome [12]: inactive
outcome [13]: inactive
max response [14]: -2.37% and -5.47%
max response [15]: 9.68% (inactive) and 0.556% (inactive)
activity change % (negative = inhibition) [16]: 11.6% (inactive) and -10.9% (inactive)

Cc1cn([C@H]2C[C@H](O)[C@@H](CO)O2)c(=O)[nH]c1=O
outcome [1]: inactive

O=C(O)CCC(=O)C(=O)O
Potency [2]: inactive
activation [17]: -1.14% (inactive)
outcome [18]: inactive
outcome [8]: inactive
outcome [9]: inactive
outcome [10]: inactive
max response [11]: -2.92%
outcome [12]: inactive
outcome [13]: inactive
max response [14]: -14.3%
max response [15]: 8.74% (inactive)
activity change % (negative = inhibition) [16]: 1.53% (inactive)

CCCC(=O)Nc1ncnc2c1ncn2[C@@H]1O[C@@H]2COP(=O)(O)O[C@H]2[C@H]1OC(=O)CCC
outcome [1]: inactive

COC(=O)[C@H]1[C@H]2CC3c4[nH]c5ccccc5c4CCN3C[C@@H]2CC[C@@H]1O (stereo partly drawn)
outcome [1]: inactive

CCCCCCCC/C=C\CCCCCCCC(=O)O
Potency [2]: inactive
Potency [5]: inactive
activation [17]: -2.91% (inactive) and 1.43% (inactive)
outcome [18]: inactive
max response [6]: 18% and 10.3%
outcome [7]: inactive
outcome [8]: inactive
max response [11]: -22.4% and -10.3%
outcome [12]: inactive
outcome [13]: inactive
max response [14]: -6.26% and -12.6%
max response [15]: 31.8% (inactive) and 3.81% (inactive)
activity change % (negative = inhibition) [16]: -12.5% (inactive)

Cc1ccccc1
activation [17]: -1.45% (inactive) and 2.79% (inactive)
outcome [18]: inactive
max response [6]: 1.03% and 40.9%
outcome [7]: inactive
outcome [8]: inactive
outcome [9]: inactive
outcome [10]: inactive
max response [11]: -1.14% and 7.93%
outcome [12]: inactive
outcome [13]: inactive
max response [14]: -4.05% and 9.42%
max response [15]: -5.8% (inactive) and 14.2% (inactive)

O=S(=O)(O)O
outcome [8]: inactive
outcome [9]: inactive
max response [11]: -13.7% and 0.0864%
outcome [12]: inactive
outcome [13]: inactive
max response [14]: -14.3% and 12.6%
max response [15]: -0.45% (inactive) and -13.7% (inactive)
activity change % (negative = inhibition) [16]: 16% (inactive) and -10.1% (inactive)

CCOC(C)=O
Potency [2]: inactive
activation [17]: -2.25% (inactive)
outcome [18]: inactive
max response [6]: -20.7%
outcome [7]: inactive
outcome [8]: inactive
outcome [9]: inactive
outcome [10]: inactive
max response [11]: -19.8%
outcome [12]: inactive
outcome [13]: inactive
activity change % (negative = inhibition) [16]: -2.37% (inactive)

CCCCC/C=C\C/C=C\CCCCCCCC(=O)O
Potency [2]: inactive
Potency [5]: inactive
max response [6]: 53% and -23.8%
outcome [7]: inactive
outcome [9]: inactive
outcome [10]: inactive
max response [11]: -2.55%
outcome [12]: inactive
outcome [13]: inactive
max response [14]: 2.1%
max response [15]: 12.5% (inactive)
activity change % (negative = inhibition) [16]: 8.73% (inactive) and 0.41% (inactive)

CC(=O)N[C@@H](CC(=O)O)C(=O)N[C@@H](CCC(=O)O)C(=O)O (Ac-Asp-Glu-OH)
outcome [1]: inactive

CC(C)=O
Potency [2]: inactive
activation [3]: 7.27% (inactive)
outcome [4]: inactive
max response [6]: -10.3%
outcome [7]: inactive
outcome [8]: inactive
outcome [9]: inactive
outcome [10]: inactive
max response [11]: 9.06%
outcome [12]: inactive
outcome [13]: inactive
max response [14]: 9.42%
max response [15]: 3.03% (inactive)
activity change % (negative = inhibition) [16]: -5.42% (inactive)

CC(C)(C)NC(=O)[C@@H]1C[C@@H]2CCCC[C@@H]2CN1C[C@@H](O)[C@H](Cc1ccccc1)NC(=O)[C@H](CC(N)=O)NC(=O)c1ccc2ccccc2n1
Potency [5]: 44.7 µM (active)
outcome [13]: inactive
max response [14]: 9.91%
Potency [15]: 22.4 µM (active)

— PubChem BioAssay (NCATS)
